These results are taken from ChEMBL document CHEMBL4296182, “CO-ADD screening of NIH NCI Diversity Set V”.

In one assay the test system is Staphylococcus aureus. As to the kind of experiment: Antibacterial activity against Staphylococcus aureus MRSA ATCC 43300 (CO-ADD:GP_020); MIC in CAMBH media using NBS plates, by Resazurin F(560/590). It counts as functional. The conditions noted are these: Concentration 20 uM, ASSAY_TEST Inhibition of Bacterial Growth, detection method Resazurin, Fluorescence (ex560/em590), MEDIA CAMHB, plate type 384well, CORNING #3640, time 18 hr. (In general: The colour change of resazurin is a common sign of viable cells or microbes.)

The next assay concerns Acinetobacter baumannii. In words: Antibacterial activity against Acinetobacter baumannii ATCC 19606 (CO-ADD:GN_034); MIC in CAMBH media using NBS plates, by Resazurin F(560/590). It counts as functional. The conditions noted are these: Concentration 20 uM, ASSAY_TEST Inhibition of Bacterial Growth, detection method Resazurin, Fluorescence (ex560/em590), MEDIA CAMHB, plate type 384well, CORNING #3640, time 18 hr.

The next assay has as its system Escherichia coli. As to the kind of experiment: Antibacterial activity against Escherichia coli ATCC 25922 (CO-ADD:GN_001); MIC in CAMBH media using NBS plates, by Resazurin F(560/590). The assay is classed as functional. The following applies: Concentration 20 uM, ASSAY_TEST Inhibition of Bacterial Growth, detection method Resazurin, Fluorescence (ex560/em590), MEDIA CAMHB, plate type 384well, CORNING #3640, time 18 hr.

The subject of another assay is Klebsiella pneumoniae. The conditions noted are these: Concentration 20 uM; ASSAY_TEST Inhibition of Bacterial Growth; detection method Absorption (OD600); MEDIA CAMHB; plate type 384well; NBS; CORNING #3640; time 18 hr.
For another assay, the system named is Candida albicans. The conditions noted are these: 20 µM.
The next assay has as its system Cryptococcus neoformans. The conditions noted are these: Concentration 20 uM; ASSAY_TEST Inhibition of Fungal Growth; detection method Resazurin; Absorption (OD600-OD570); plate type 384well; NBS; CORNING #3640.

For part of these data: Measured potencies and affinities stand elsewhere.

One may read the Inhibition as the relative decrease from the control value, in per cent.

In the case of `Nc1ccccc1-n1nc2ccc3ccccc3c2n1`, the Inhibition is -2.24% with Staphylococcus aureus; -24.16% in the assay with Acinetobacter baumannii; 7.22% in the assay on Escherichia coli; 6.99% in the assay on Klebsiella pneumoniae; 3.16% in the assay on Candida albicans; -10.55% with Cryptococcus neoformans.
Regarding `O=[N+]([O-])c1ccc(/C=C\c2ccncc2)cc1`, the Inhibition is -4.43% in the assay with Staphylococcus aureus; 17.7% in the assay with Acinetobacter baumannii; -9.25% in the assay with Escherichia coli; 16.94% in the assay with Klebsiella pneumoniae; 3.43% in the assay with Candida albicans; -1.17% with Cryptococcus neoformans.
As to `O=C(O)c1cc(N2C(=O)C=CC2=O)cc(N2C(=O)C=CC2=O)c1`, the Inhibition with Staphylococcus aureus was -1.11%; in the assay with Acinetobacter baumannii it was -6.34%; in the assay on Escherichia coli, 5.17%; in the assay with Klebsiella pneumoniae, 6.14%; with Candida albicans it was 5.6%; in the assay with Cryptococcus neoformans, -4%.
Turning to `O=C(c1ccc(O)cc1)c1ccc(C(=O)c2ccc(O)cc2)cc1`, the Inhibition with Staphylococcus aureus is 20.54%; in the assay on Acinetobacter baumannii, 4.24%; in the assay on Escherichia coli, 2.65%; in the assay on Klebsiella pneumoniae it was 14.45%; in the assay with Candida albicans, 3.86%; with Cryptococcus neoformans it was -7.33%.
With `CCOc1ccc(NC(=O)Nc2cc(C(C)C)c(O)cc2C)cc1`, the Inhibition in the assay on Staphylococcus aureus is 12.02%; in the assay with Acinetobacter baumannii it was -0.68%; with Escherichia coli, -2.75%; with Klebsiella pneumoniae it was 20.87%; in the assay on Candida albicans it was 4.16%; in the assay on Cryptococcus neoformans it was -21.1%.
As for `CCOC(=O)c1c(O)cc(C)nc1O`, the Inhibition in the assay with Staphylococcus aureus was 3.86%; in the assay with Acinetobacter baumannii it was -15.92%; in the assay with Escherichia coli, 14.23%; in the assay with Klebsiella pneumoniae, 12.49%; with Candida albicans, 3.14%; with Cryptococcus neoformans it was 13.8%.
With `CC(=O)/C=C(\C)Nc1ccccc1O`, the Inhibition in the assay with Staphylococcus aureus is 8.26%; in the assay on Acinetobacter baumannii, -10.28%; in the assay on Escherichia coli, 7.16%; in the assay with Klebsiella pneumoniae it was 26.72%; with Candida albicans it was 1.01%; in the assay with Cryptococcus neoformans, 2.5%.
With `COc1ccc(Nc2cc(Cl)ccc2C(=O)O)cn1`, the Inhibition with Staphylococcus aureus was -1.71%; in the assay with Acinetobacter baumannii, 14.76%; in the assay on Escherichia coli it was 0%; with Klebsiella pneumoniae it was 20.74%; in the assay on Candida albicans, 22.9%; with Cryptococcus neoformans, -8%.
For `Cc1c(Cl)cccc1Nc1ncccc1C(=O)OCC(O)CO` (stereo not given) [CLONIXERIL], the Inhibition with Staphylococcus aureus was 16.87%; in the assay on Acinetobacter baumannii, 6.56%; with Escherichia coli, -0.19%; in the assay with Klebsiella pneumoniae, 9.09%; with Candida albicans, -1.76%; with Cryptococcus neoformans, -6.15%.
Take `CN1CN(C)C(c2ccncc2)=C1c1ccncc1`: the Inhibition is 5.44% in the assay with Staphylococcus aureus; 14.08% in the assay on Acinetobacter baumannii; -2.65% in the assay on Escherichia coli; 0.75% in the assay with Klebsiella pneumoniae; -0.59% in the assay with Candida albicans; -1.9% with Cryptococcus neoformans.
Turning to `Cc1cc(O)c2c(O)[nH]nc2n1`, the Inhibition in the assay with Staphylococcus aureus was 14.32%; in the assay on Acinetobacter baumannii it was -13.07%; in the assay with Escherichia coli, 7.82%; with Klebsiella pneumoniae, 1.49%; in the assay on Candida albicans it was -3.37%; in the assay with Cryptococcus neoformans it was -5%.
Regarding `O=C(c1ccccc1)c1ccc(-c2ccc(O)cc2)cc1`, the Inhibition with Staphylococcus aureus is -4.49%; in the assay on Acinetobacter baumannii, -14.62%; in the assay with Escherichia coli, 8.24%; in the assay with Klebsiella pneumoniae it was 15.69%; with Candida albicans, 6.54%; in the assay on Cryptococcus neoformans, -10.56%.
`COC(=O)c1ccccc1NCCO`: the Inhibition with Staphylococcus aureus is -8.89%; in the assay with Acinetobacter baumannii, 2.46%; with Escherichia coli it was 10.44%; in the assay on Klebsiella pneumoniae, 7.33%; in the assay with Candida albicans it was -0.42%; in the assay with Cryptococcus neoformans, -9.6%.
On to `CN(c1cccnc1)c1[nH]cnc2nncc1-2`, for which the Inhibition is -13.03% with Staphylococcus aureus; -4.86% with Acinetobacter baumannii; -0.96% in the assay on Escherichia coli; -0.91% in the assay on Klebsiella pneumoniae; 0.07% with Candida albicans; -5.56% with Cryptococcus neoformans.
Take `c1ccc(-c2ccc3c(c2)NC(C2Nc4cc(-c5ccccc5)ccc4O2)O3)cc1` (stereo not given): the Inhibition is 3.85% in the assay on Staphylococcus aureus; 1.02% in the assay on Acinetobacter baumannii; 2.77% with Escherichia coli; 24.34% in the assay with Klebsiella pneumoniae; -1.54% in the assay on Candida albicans; -14.91% with Cryptococcus neoformans.
On to `C=C1CC2(OC1=O)c1ccccc1CCc1ccccc12`, for which the Inhibition in the assay with Staphylococcus aureus is -2.53%; in the assay with Acinetobacter baumannii, -14.2%; in the assay on Escherichia coli it was 2.27%; in the assay on Klebsiella pneumoniae, 9.76%; in the assay on Candida albicans it was 10.3%; in the assay with Cryptococcus neoformans, -9.88%.
Take `CCOC(=O)CCCN(c1[nH]c(C)c(C)c1C#N)S(=O)(=O)c1ccc(C)cc1`: the Inhibition in the assay with Staphylococcus aureus was 20.71%; in the assay with Acinetobacter baumannii, -4.29%; with Escherichia coli it was 15.68%; in the assay on Klebsiella pneumoniae, 14.1%; in the assay on Candida albicans it was -2.66%; in the assay with Cryptococcus neoformans, -4.37%.
On to `CCCCn1c(OC(=S)N(CC)CC)cc(C)nc1=S`, for which the Inhibition is 3.12% in the assay on Staphylococcus aureus; 15.13% with Acinetobacter baumannii; -6.8% with Escherichia coli; 13.25% in the assay with Klebsiella pneumoniae; 7.15% in the assay with Candida albicans; -2.34% with Cryptococcus neoformans.
With `CN(C)c1ncnc2c1ncn2-c1ccccc1`, the Inhibition in the assay on Staphylococcus aureus is -6.98%; with Acinetobacter baumannii, -8.04%; with Escherichia coli, 0.85%; with Klebsiella pneumoniae it was 6.41%; in the assay on Candida albicans, 1.36%; in the assay on Cryptococcus neoformans, -5.49%.
In the case of `O=C(O)C1OCC2(CO1)COC(C(=O)O)OC2` (stereo not given), the Inhibition in the assay on Staphylococcus aureus was 10.92%; in the assay on Acinetobacter baumannii, -13.06%; in the assay with Escherichia coli, 10.47%; in the assay on Klebsiella pneumoniae it was 3.27%; with Candida albicans it was 1.43%; in the assay on Cryptococcus neoformans, -1.34%.
On to `CSc1ccc(NC(=O)Nc2cc(C)ccn2)cc1`, for which the Inhibition is 4.66% with Staphylococcus aureus; -16.85% in the assay on Acinetobacter baumannii; 9.5% in the assay on Escherichia coli; 13.34% with Klebsiella pneumoniae; 0.13% in the assay on Candida albicans; -8.58% in the assay on Cryptococcus neoformans.
On to `CC1CCC(C(C)C)C(NC(=O)c2ccncc2)C1` (stereo not given), for which the Inhibition is 7.04% in the assay on Staphylococcus aureus; -17.65% in the assay on Acinetobacter baumannii; 6.28% in the assay with Escherichia coli; 10.65% in the assay on Klebsiella pneumoniae; -0.85% in the assay with Candida albicans; -11.13% in the assay on Cryptococcus neoformans.
For the compound `CSc1nc(O)c(Nc2cccc(Cl)c2)c(O)n1`, the Inhibition in the assay with Staphylococcus aureus was 7.02%; in the assay with Acinetobacter baumannii it was 14.23%; with Escherichia coli it was -1.67%; with Klebsiella pneumoniae, 7.49%; in the assay with Candida albicans, 0%; in the assay with Cryptococcus neoformans, 16.48%.
Take `COc1cc(C(=O)C(=O)c2ccc(O)c(OC)c2)ccc1O`: the Inhibition in the assay with Staphylococcus aureus was -3.81%; in the assay on Acinetobacter baumannii, -13.36%; in the assay with Escherichia coli, 16.47%; in the assay on Klebsiella pneumoniae it was 8.6%; in the assay with Candida albicans, 1.86%; with Cryptococcus neoformans, -17.88%.
For `CCC1(CC)C(=O)NC(=S)N=C1N`, the Inhibition in the assay on Staphylococcus aureus was 2.67%; in the assay with Acinetobacter baumannii, -4.28%; in the assay with Escherichia coli, 12.79%; with Klebsiella pneumoniae, 14.22%; in the assay with Candida albicans it was 7.8%; in the assay with Cryptococcus neoformans, -2.67%.
